Source: PubChem
Hits are enriched below; roughly 8.1% of the tested compounds scored in any of these assays.
PINK1 expr mod – changes PINK1 expression | actives 0.2% (n = 410,000) | PINK1 immunofluorescence, high-content cytometry, 24 h | Potency, µM (titrated, usually from 76.6 µM), for the others: at the top dose activation (PINK1 increase), actives largely listed as activators; active = well fitted activation curve with a large enough effect; inconclusive = small, poorly fitted or top-dose-only effect; cell line not stated here; note: % of control where 0% means no effect; nearly all actives have a fitted effect of over 65% in size
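Compound titrations (5 concentrations, 24 h) on a stable cell line; DMSO and CCCP controls. Endpoint: fixed-cell PINK1 immunofluorescence with mitochondrial, cell and nuclear markers, scanned by microplate cytometer.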
ClpP mod – qHTS Assay for Activators of ClpP | actives 1.9% (n = 340,000) | Potency, µM (doses to about 57.5 µM), inactives show at the highest dose activity change, negative = active | purified B. subtilis ClpP, FRET peptide cleavage, 20 min; active = well fitted falling curve with a large enough effect; inconclusive = small, poorly fitted or top-dose-only effect; inactive = no such curve, though single readings can be large or run the other way; note: the source files actives as falling curves though it sought activators and does not explain the sign; nearly all actives have a fitted effect of over 65% in size
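FRET quenching reversal measured ClpP activation: 10 microg/mL B. subtilis ClpP at pH 8 with the FRET-FV decapeptide, read at 430 nm after 320 nm excitation. The 20-min minus 0-min signal was scaled between DMSO/no-enzyme wells and ADEP (5.8 microM final).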
RORgamma inh – ROR gamma (mouse) transcription inhibition; AID 2551; P51450; Drosophila S2 Gal4-RORgamma UAS-luciferase reporter, 20 h; Potency, µM (highest dose often 53.6 µM), for inactives: top-dose activity change, negative = inhibition, usual class: inhibitors; actives 5.4% (n = 310,000); note: % is set by controls: 0 for no effect and ±100 for the full control effect; nearly all actives have a fitted effect of over 60% in size
Target sequence (P51450 whole entry, looked up, the tested form may be a part): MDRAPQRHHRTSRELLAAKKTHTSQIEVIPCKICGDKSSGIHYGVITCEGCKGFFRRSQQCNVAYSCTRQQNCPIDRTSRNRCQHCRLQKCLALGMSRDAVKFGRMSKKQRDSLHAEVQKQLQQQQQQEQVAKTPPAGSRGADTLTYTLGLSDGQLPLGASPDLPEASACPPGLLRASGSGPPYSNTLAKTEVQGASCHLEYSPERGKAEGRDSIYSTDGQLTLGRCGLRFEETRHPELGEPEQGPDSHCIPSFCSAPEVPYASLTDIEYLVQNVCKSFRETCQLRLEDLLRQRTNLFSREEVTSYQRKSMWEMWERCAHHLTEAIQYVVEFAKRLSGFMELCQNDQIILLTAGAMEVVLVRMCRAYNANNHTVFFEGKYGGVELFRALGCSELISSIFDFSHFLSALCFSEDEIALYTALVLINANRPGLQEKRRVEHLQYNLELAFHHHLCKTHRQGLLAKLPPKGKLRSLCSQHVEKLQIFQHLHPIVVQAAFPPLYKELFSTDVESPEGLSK
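Drosophila S2 cells stably expressing Gal4-DBD/mouse RORγ fusion under metallothionein promoter plus UAS-luciferase; compound 1 h, then 700 uM CuSO4 induction for 20 h at ambient temperature; inhibition read as reduced luminescence.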
Gal4-VP16 FLuc – inhibits Gal4-VP16 luciferase reporter, ROR gamma counter-screen | Drosophila S2 Gal4-VP16 UAS-luciferase, luminescence, 20 h | Potency, µM (series often up to 53.6 µM), without a hit: top-dose activity, negative = inhibition, most hits filed as inhibitors | actives 3.5% (n = 310,000) | AID 2546;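 note: Gal4-VP16 expression switched on by copper sulfate through the metallothionein promoter; % is set by controls: 0 for no effect and ±100 for the full control effect; nearly all actives have a fitted effect of over 50% in size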
Epigenetic reg – epigenetic control regulation, reporter derepression; murine LDR cells, GFP reporter derepression, 30 h; Potency, µM (doses to about 53.9 µM), without a hit: top-dose GFP activation, most hits filed as activators; actives 0.2% (n = 280,000); AID 1865; note: % of control where 0% means no effect; nearly all actives have a fitted effect of over 60% in size
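Murine LDR cells carrying a silenced, genomically integrated CMV-driven GFP reporter were exposed to compound for 30 hours at 37 C. After PBS washes, GFP-positive cells (20–120 um objects) were counted by laser-scanning microplate cytometry.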
Sfp inh – blocks B. subtilis Sfp PPTase activity; Q9F4F7; Biochemical Sfp PPTase activity, qHTS; Potency, µM, for the others: largest response in the series, negative = inhibition, most hits filed as inhibitors; actives 3.5% (n = 310,000); AID 1490;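 note: the enzyme is Sfp with the accession as filed and its product quenches rhodamine fluorescence; 0% = enzyme reaction without inhibitor and -100% = no enzyme wells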
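Fluorescence-quenching assay: 15 nM Sfp-PPTase preincubated 15 min at room temperature with compound, then 5 uM rhodamine-CoA and 12.5 uM BHQ-2-labelled YbbR peptide added. Fluorescence (ex 525/em 598 nm) read at start and after 30 min; difference gives rate.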
The depositor's hits bear a star; ! = a repeat was not active; [ ] = remark or other dose. Unless noted, calls come from the whole dose curve; as a rule, active = well fitted curve in the direction sought with a large enough effect; inconclusive = small, poorly fitted or top-dose-only effect, or another doubt; inactive = no such curve, though single readings can be large; an effect the other way counts as inactive or inconclusive. Potency is the fitted concentration of half-maximal effect.

Screening CCn1ccc2cc(S(=O)(=O)N3CCC(C(=O)NCc4cccc(C)c4)CC3)ccc21 returned PINK1 expr mod 1.7%, ClpP mod -15.4% and Epigenetic reg -1.7%.
Screening CCC(c1nnc(SCC(=O)Nc2nnc(-c3ccccc3)o2)o1)N(C)C (stereo not drawn) returned PINK1 expr mod 5.9%, ClpP mod -1.7%, RORgamma inh 12.6µM*, Gal4-VP16 FLuc inconclusive, Epigenetic reg -1.0% and Sfp inh -2.6%.
For Cc1ccc(C(=O)Nc2nnc(NC(=S)Nc3ccccc3)s2)cc1 the results were PINK1 expr mod 3.9%, ClpP mod -0.8%, RORgamma inh 0.282µM*, Gal4-VP16 FLuc 1.12µM*, Epigenetic reg 4.7% and Sfp inh -1.8%.
C[C@H](O)C(N)C(=O)O (stereo partly drawn) was read as RORgamma inh -28.8%, Gal4-VP16 FLuc -4.9% and Sfp inh 10.4%.
C=CCn1c(-c2sccc2C)n[nH]c1=S was read as PINK1 expr mod -1.3%, ClpP mod -10.3%, RORgamma inh 10µM*, Gal4-VP16 FLuc inconclusive, Epigenetic reg 1.1% and Sfp inh 1.5%.
`Cc1ccc(C(=O)CNc2cccc([N+](=O)[O-])c2)cc1` gave PINK1 expr mod -0.9%, RORgamma inh -3.5%, Gal4-VP16 FLuc 0.3%, Epigenetic reg 0.0% and Sfp inh 5.4%.
`Cc1cccc(C)c1-n1ncc(C(=O)N2CCN(c3ncccn3)CC2)c1C1CCN(C(=O)OC(C)(C)C)CC1` gave PINK1 expr mod 0.7%, ClpP mod -0.1% and Epigenetic reg -0.4%.
For COc1cccc(NS(=O)(=O)c2ccc3[nH]cc(C(=O)NC4CCCCC4)c(=O)c3c2)c1 the results were PINK1 expr mod 1.1%, ClpP mod -14.8% and Epigenetic reg -6.3%.
For CCOC(=O)c1ccc2c(c1)[C@@H]1C=CC[C@@H]1[C@H](c1cccc(OC)c1OC)N2 the results were PINK1 expr mod 2.5%, ClpP mod -27.7% and Epigenetic reg -0.1%.
CN(C)S(=O)(=O)c1cccc(NC(=O)COC(=O)/C=C/c2ccco2)c1 was read as PINK1 expr mod 1.1%, ClpP mod -3.0%, RORgamma inh -0.8%, Gal4-VP16 FLuc 20.7%, Epigenetic reg 0.0% and Sfp inh -19.0%.
Cc1oc(-c2ccccc2)cc1C(=O)NC(Cc1c[nH]c2ccccc12)C(=O)O (stereo not drawn) was read as PINK1 expr mod -1.9%, ClpP mod inconclusive, RORgamma inh -4.0%, Gal4-VP16 FLuc -9.2%, Epigenetic reg 1.5% and Sfp inh 39.8µM*.
CC(C)CNC(=S)N(CCCO)Cc1cc2cc3c(cc2[nH]c1=O)OCCO3 was read as PINK1 expr mod 2.6%, ClpP mod 4.2%, RORgamma inh 38.5%, Gal4-VP16 FLuc -13.0% and Sfp inh -12.9%.
`Cc1ccc(Oc2nc3c(C)cccn3c(=O)c2/C=C(\C#N)C(N)=O)cc1` gave PINK1 expr mod 6.1%, ClpP mod 1.0%, RORgamma inh -15.7%, Gal4-VP16 FLuc -6.4%, Epigenetic reg -1.3% and Sfp inh 16.4%.
Screening COc1ccccc1CNC(=O)c1ccc2c(c1)nc(C)n2-c1cccc(C)c1 returned PINK1 expr mod 1.3%, ClpP mod -7.6% and Epigenetic reg 0.0%.
For S=C(N/N=C/c1ccc2ncccc2c1)Nc1ccccc1 the results were PINK1 expr mod -1.9%, ClpP mod 1.2%, RORgamma inh 1.26µM*, Gal4-VP16 FLuc inconclusive, Epigenetic reg 1.3% and Sfp inh 10.9%.
`CCOCCCn1c(=NC(=O)c2cccnc2)c(C(=O)OCC)cc2c(=O)n3ccccc3nc21` gave PINK1 expr mod -0.5%, ClpP mod 20µM*!, RORgamma inh 7.9%, Gal4-VP16 FLuc -10.3%, Epigenetic reg -1.0% and Sfp inh 16.0%.
COc1ccc(OC)c(NC(=O)CCCN2C(=S)NC(C)(C)CC2C)c1 (stereo not drawn) was read as PINK1 expr mod 1.6%, ClpP mod inconclusive, RORgamma inh 11.2µM*, Gal4-VP16 FLuc 17.8µM*, Epigenetic reg 0.9% and Sfp inh 15.3%.
